The campaign covered roughly 39,000 compounds. About 220 (0.56%) showed activity. Many of the other results were omitted from the sample, so actives are more common in it than they were. Values without a mark were called inactive.
Each molecule was assayed on Escherichia coli K-12 BW25113 (assay: relative growth (OD600 normalised to plate interquartile mean) (fraction); higher = less growth inhibition, active = 0.2 or less). Details: 50 µM; LB; incubation time: overnight (16-24 h).
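Also: Wild-type cells incubated without shaking, value is the mean of two biological replicates.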

Row | SMILES | relative growth
1 | Cc1noc(C)c1NC(=O)N(C)C[C@H]1OCCCC[C@@H](C)Oc2ccc(NS(=O)(=O)c3ccccc3)cc2C(=O)N([C@@H](C)CO)C[C@H]1C | 1.01
2 | CCOC(=O)c1ccc(N2NC(=O)/C(=C/c3ccc([N+](=O)[O-])o3)C2=O)cc1 | 0.984
3 | COCCCNC(=O)[C@@H]1c2ccccc2C(=O)N(Cc2cc(C(F)(F)F)cc(C(F)(F)F)c2)[C@H]1c1ccc(CO)cc1 | 0.859
4 | O=c1[nH]cc(N2CCCCC2)c(=O)[nH]1 | 1
5 | CN(C)CCC=C1c2ccccc2COc2ccc(CC(=O)O)cc21.Cl | 0.0442 (active)
6 | CO/N=C(\C(=O)N[C@@H]1C(=O)N2C(C(=O)O)=C(C[N+]3(C)CCCC3)CS[C@H]12)c1csc(N)n1 | 0.0339 (active)
7 | CCC(CC)c1ccc(O)cc1 | 0.994
8 | CSC1=N[C@@]2(C)CCCC[C@@H]2c2c1ccc1ccccc21 | 1.01
9 | COc1ccc(S(=O)(=O)N(C)C[C@@H]2Oc3ncc(C#Cc4ccc(F)cc4)cc3C(=O)N([C@H](C)CO)C[C@@H]2C)cc1 | 1.05
10 | Cn1c(=O)[nH]c(=O)c2c1nc(N1CCN(CC(N)=O)CC1)n2C/C=C/c1ccccc1 | 0.988
11 | Cl.Nc1c2c(nc3ccccc13)CCCC2 | 0.911
12 | CC(CCC(=O)O)C1CCC2C3C(O)CC4CC(O)CCC4(C)C3CCC12C (configuration not stated) | 1.01
13 | CCCc1nc2c(=O)n(C)c(=O)[nH]c2n1C | 0.999
14 | Cc1nnc(NCc2ccccc2)n(N)c1=O | 0.975
15 | C[C@@H]1CN([C@H](C)CO)C(=O)CCCn2cc(nn2)CO[C@@H]1CN(C)Cc1ccc2c(c1)OCCN2C | 1.02
16 | Cc1ccc(NC(=O)C[C@@H](N)C(=O)O)cc1 | 1.01
17 | O=C1OCCN1N=Cc1ccc([N+](=O)[O-])o1 | 0.0457 (active)
18 | O=C1CN(N=Cc2ccc(-c3ccc([N+](=O)[O-])cc3)o2)C(=O)[N-]1.[Na+] | 1.06
19 | CC[C@@H](O)C[C@H]1CC[C@H]([C@@H](C)C(=O)O[C@@H](C)C[C@H]2CC[C@H]([C@@H](C)C(=O)O[C@@H](C)C[C@H]3CC[C@H]([C@@H](C)C(=O)O[C@@H](C)C[C@H]4CC[C@H]([C@@H](C)C(=O)O)O4)O3)O2)O1 | 1.06
20 | C[C@@H]1CCCCO[C@@H](CN(C)S(=O)(=O)c2cccs2)[C@@H](C)CN([C@H](C)CO)C(=O)c2cc(NC(=O)Nc3ccccc3)ccc2O1 | 1.02
21 | O=C(CN1CCOCC1)N/N=C/c1ccc([N+](=O)[O-])o1 | 0.801
22 | C=CC1=C(C(=O)O)N2C(=O)[C@@H](NC(=O)/C(=N\OCC(=O)O)c3csc(N)n3)[C@H]2SC1 | 0.0479 (active)
23 | Cn1c(=O)cnn(CCCCN2CCN(c3ncccn3)CC2)c1=O | 0.987
24 | C[C@@H]1CCCCO[C@@H](CN(C)C(=O)Nc2ccc3c(c2)OCO3)[C@@H](C)CN([C@@H](C)CO)C(=O)c2cc(NS(=O)(=O)c3ccccc3)ccc2O1 | 1.01

Row | SMILES | relative growth
25 | C[C@H](CO)N1C[C@H](C)[C@@H](CN(C)C(=O)Nc2cccc3ccccc23)OCCCC[C@H](C)Oc2ccc(NS(C)(=O)=O)cc2C1=O | 1.01
26 | Cc1cc(O)c(C(=O)NC(C(=O)NC2C(=O)N3C(C(=O)O)=C(CSc4nnnn4C)CSC23)c2ccc(O)cc2)cn1 (configuration not stated) | 0.0416 (active)
27 | CC(C)(ON=C(C(=O)NC1C(=O)N2C(C(=O)[O-])=C(C[n+]3ccccc3)CSC12)c1csc(N)n1)C(=O)O (configuration not stated) | 0.0511 (active)
28 | C[C@@H]1CN([C@H](C)CO)C(=O)c2cccc(NS(C)(=O)=O)c2O[C@@H]1CN(C)C(=O)NC1CCCCC1 | 0.99
29 | Cc1noc(C)c1NC(=O)Nc1ccc2c(c1)C(=O)N([C@@H](C)CO)C[C@@H](C)[C@H](CN(C)S(=O)(=O)c1ccc(F)cc1)OCCCC[C@H](C)O2 | 1.03
30 | CCNC(=O)C[C@@H]1CC[C@H]2[C@H](COc3ccc(NS(=O)(=O)c4ccccc4C)cc3C(=O)N2C)O1 | 0.981
31 | C[C@@H]1CN([C@H](C)CO)C(=O)c2cccc(NC(=O)Nc3cccc4ccccc34)c2O[C@H]1CN(C)S(=O)(=O)c1ccccc1 | 0.987
32 | CC(C)(C)[S@](=O)N1Cc2cc(C(=O)N3CCCCC3)nc(-c3cccc(-c4ccc(C#N)cc4)c3)c2[C@@H]1CCO | 1
33 | C[C@@H]1CN([C@H](C)CO)C(=O)c2cccc(NS(=O)(=O)c3cn(C)cn3)c2O[C@@H]1CN(C)CC1CCCCC1 | 0.98
34 | C[C@H](CO)N1C[C@H](C)[C@@H](CN(C)Cc2ccncc2)Oc2c(NS(=O)(=O)c3ccc(F)cc3)cccc2C1=O | 1
35 | CCCN(C)C[C@@H]1OCCCC[C@H](C)Oc2ccc(NC(=O)CCC(F)(F)F)cc2C(=O)N([C@@H](C)CO)C[C@@H]1C | 1
36 | NC(=O)N/N=C/c1ccc([N+](=O)[O-])o1 | 0.0425 (active)
37 | N[C@@H]1CN(c2c(F)cc3c(=O)c(C(=O)O)cn([C@@H]4C[C@@H]4F)c3c2Cl)CC12CC2 | 0.0347 (active)
38 | C[C@H]1CN([C@@H](C)CO)C(=O)c2cc(NC(=O)CCN3CCOCC3)ccc2O[C@H]1CN(C)C(=O)NC1CCCCC1 | 0.98
39 | C[C@@H]1CN([C@@H](C)CO)C(=O)c2cccc(NC(=O)C3CCOCC3)c2O[C@@H]1CN(C)C(=O)Nc1ccc2c(c1)OCO2 | 1.01
40 | CO/N=C(\C(=O)N[C@@H]1C(=O)N2C(C(=O)O)=C(C)CS[C@H]12)c1csc(N)n1 | 0.0368 (active)
41 | Cc1noc(C)c1S(=O)(=O)Nc1ccc2c(c1)C(=O)N([C@H](C)CO)C[C@H](C)[C@H](CN(C)Cc1ccncc1)O2 | 0.999
42 | C[C@@H]1CN([C@@H](C)CO)C(=O)c2cc(NS(=O)(=O)c3cn(C)cn3)ccc2O[C@@H]1CN(C)Cc1ccncc1 | 0.994
43 | C[C@H]1COc2c(C3(N)CC3)c(F)cc3c(=O)c(C(=O)O)cn1c23 | 0.0591 (active)
44 | Nc1c2c(=O)[nH]c(=O)cc-2[nH]n1-c1ccccc1 | 0.972
45 | Clc1nc(-c2ccccn2)nc2scc(-c3ccccc3)c12 | 0.979
46 | C[C@@H]1CN([C@@H](C)CO)C(=O)c2cc(NS(=O)(=O)c3ccc(F)cc3)ccc2O[C@@H](C)CCCCO[C@@H]1CN(C)C(=O)Nc1ccc2c(c1)OCO2 | 1.01
47 | CN(C)c1cc(NC(=O)CNC(C)(C)C)c(O)c2c1C[C@H]1C[C@H]3[C@H](N(C)C)C(=O)C(C(N)=O)=C(O)[C@@]3(O)C(=O)[C@H]1C2=O | 1
48 | Cc1ccc(-c2ccc3c(c2)O[C@@H](CN(C)Cc2cncnc2)[C@H](C)CN([C@H](C)CO)S3(=O)=O)cc1 | 1.01

Row | SMILES | relative growth
49 | O=[N+]([O-])c1ccc(O)c2ncccc12 | 0.0542 (active)
50 | CS(=O)(=O)Nc1cccc(C2=NN(c3nc(-c4ccccc4)c4cc(Cl)ccc4n3)[C@H](c3ccco3)C2)c1 | 1
51 | C[C@@H]1CN([C@H](C)CO)C(=O)Cc2cc(NC(=O)CCCN(C)C)ccc2O[C@@H]1CN(C)S(=O)(=O)c1ccc(Cl)cc1 | 0.973
52 | C[C@H](CO)N1C[C@H](C)[C@H](CN(C)S(=O)(=O)c2ccccc2)Oc2ccc(NC(=O)C3CC3)cc2CC1=O | 1
53 | C[C@@H]1CN([C@@H](C)CO)C(=O)c2cc(Br)cnc2O[C@H]1CN(C)C(=O)c1ccc2c(c1)OCO2 | 0.994
54 | Cl.O=C(O)c1cn(-c2ccc(F)cc2)c2cc(N3CCNCC3)c(F)cc2c1=O | 0.0456 (active)
55 | C[C@@H]1CCCCO[C@H](CN(C)Cc2ccc(C(F)(F)F)cc2)[C@H](C)CN([C@@H](C)CO)C(=O)c2cc(NS(=O)(=O)c3ccc(Cl)cc3)ccc2O1 | 1.03
56 | Cc1ccc(S(=O)(=O)N(C)C[C@H]2Oc3c(NS(=O)(=O)c4cn(C)cn4)cccc3C(=O)N([C@@H](C)CO)C[C@@H]2C)cc1 | 0.959
57 | Cn1cc(CN2CCC(C(=O)N[C@@H](c3ccc(F)cc3)c3ccc4ccccc4n3)CC2)c2ccccc21 | 0.963
58 | COC[C@H]1CN(C(=O)c2cccc(OC)c2)N1 | 1.01
59 | CC(C)NC(=O)N(C)C[C@@H]1Oc2ccc(NC(=O)CCC(F)(F)F)cc2CC(=O)N([C@H](C)CO)C[C@@H]1C | 0.959
60 | C[C@@H]1CN([C@@H](C)CO)C(=O)c2cccc(NC(=O)Nc3ccc(F)cc3)c2O[C@H]1CN(C)S(=O)(=O)c1cn(C)cn1 | 0.984
61 | C[C@H](CO)N1C[C@H](C)[C@H](CN(C)S(=O)(=O)c2ccc(Cl)cc2)Oc2ccc(NC(=O)CCCN(C)C)cc2C1=O | 0.989
62 | CCn1cc(C(=O)N2CCN(C)CC2)c(=O)c2cc(S(=O)(=O)N(C)C)ccc21 | 0.974
63 | CN(C)CCCNC(=O)C[C@@H]1CC[C@@H]2[C@H](COc3ccc(NS(C)(=O)=O)cc3C(=O)N2C)O1 | 1
64 | O=C(O)c1cccc(-c2ccco2)c1 | 1.01
65 | CC1CN(c2c(F)c(F)c3c(=O)c(C(=O)O)cn(C4CC4)c3c2F)CC(C)N1 (configuration not stated) | 0.0486 (active)
66 | CCn1cc(C(=O)O)c(=O)c2cc(F)c(N3CCNCC3)nc21 | 0.049 (active)
67 | C[C@H]1CN([C@@H](C)CO)C(=O)c2cccc(NS(C)(=O)=O)c2O[C@@H]1CN(C)Cc1ccc(C(F)(F)F)cc1 | 1.01
68 | C[C@H](CO)N1C[C@H](C)[C@@H](CN(C)C(=O)Nc2ccc(F)cc2)OCc2ccccc2-c2ccccc2C1=O | 0.975
69 | Nc1c2c(nc3ccccc13)CCCC2 | 0.985
70 | C[C@H]1CN([C@@H](C)CO)C(=O)c2c(c3ccccc3n2C)-c2ccccc2CO[C@@H]1CN(C)S(=O)(=O)c1ccc(C(F)(F)F)cc1 | 1
71 | COc1ccc(S(=O)(=O)Nc2ccc3c(c2)C(=O)N([C@@H](C)CO)C[C@H](C)[C@@H](CN(C)S(=O)(=O)c2cn(C)cn2)OCCCC[C@H](C)O3)cc1 | 0.994
72 | NC1CCN(Cc2ccccc2)CC1 | 1.09

— the supplement of paper PMC9446081
